Experimental data taken from PubChem BioAssay (Tox21).
Results filed as inconclusive are left out. Where a structure was tested more than once in an assay, its records may differ in their call. Activity calls are given as the source filed them. Unless noted, the call rests on the fitted dose curve; in most records, active means well fitted curve in the direction sought with a large enough effect in the repeat runs; inconclusive means weak or mixed curves; inactive means no such curve, though single readings can be large; an effect the other way counts as inactive or inconclusive.

Legend:
[1] = biological target: Aryl hydrocarbon receptor (Homo sapiens) (UniProt P35869); experiment: qHTS assay to identify small molecule that activate the aryl hydrocarbon receptor (AhR) signaling pathway (AID 743085); further: nearly all actives have a fitted effect of over 15% in size; further: potency means the concentration at half of the fitted maximal effect;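 on activation: HG2L7.5c1 human HepG2 liver cells with stably integrated DRE-driven firefly reporter; series mostly up to about 70 µM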
Chain of Aryl hydrocarbon receptor (Homo sapiens) (P35869 whole entry, looked up): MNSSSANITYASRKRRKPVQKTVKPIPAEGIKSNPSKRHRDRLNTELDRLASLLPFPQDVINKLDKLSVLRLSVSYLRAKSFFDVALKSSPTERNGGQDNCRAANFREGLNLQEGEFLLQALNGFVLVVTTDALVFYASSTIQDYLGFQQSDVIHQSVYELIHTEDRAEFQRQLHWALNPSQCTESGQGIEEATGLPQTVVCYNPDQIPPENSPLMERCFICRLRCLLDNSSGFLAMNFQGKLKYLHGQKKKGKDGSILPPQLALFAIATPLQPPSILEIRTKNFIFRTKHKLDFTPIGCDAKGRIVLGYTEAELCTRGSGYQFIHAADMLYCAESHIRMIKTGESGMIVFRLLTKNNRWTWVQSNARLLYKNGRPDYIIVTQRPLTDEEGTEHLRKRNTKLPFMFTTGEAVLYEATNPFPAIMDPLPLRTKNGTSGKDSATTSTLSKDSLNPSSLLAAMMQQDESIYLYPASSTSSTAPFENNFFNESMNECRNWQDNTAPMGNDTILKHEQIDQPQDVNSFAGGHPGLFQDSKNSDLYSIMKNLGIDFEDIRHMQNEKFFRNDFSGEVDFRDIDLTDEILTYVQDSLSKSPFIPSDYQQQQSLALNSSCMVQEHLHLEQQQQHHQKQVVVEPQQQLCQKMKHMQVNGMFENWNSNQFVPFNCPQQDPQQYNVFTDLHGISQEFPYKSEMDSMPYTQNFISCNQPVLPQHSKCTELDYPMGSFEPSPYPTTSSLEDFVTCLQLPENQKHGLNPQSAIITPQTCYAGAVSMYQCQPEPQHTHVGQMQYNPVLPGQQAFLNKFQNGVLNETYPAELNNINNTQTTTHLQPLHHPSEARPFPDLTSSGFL
In short: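 HepG2 cells (HG2L7.5c1) stably carrying a firefly luciferase reporter driven by 20 dioxin responsive elements were exposed to compound for 24 h at 37C after a 5 h settling period; luminescence rise (ONE-Glo) indicated activation.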

[2] = qHTS assay to identify small molecule that activate the aryl hydrocarbon receptor (AhR) signaling pathway - cell viability counter screen (AID 743086); further: nearly all actives have a fitted effect of over 45% in size; further: potency means the concentration at half of the fitted maximal effect
In short: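 HepG2-AhR-luc (HG2L7.5c1) cells, 4000/well, were preincubated 5 h at 37C, exposed to compound in qHTS format for 24 hr at 37C, then given CellTiter-Fluor for 30 min; viability was read as fluorescence in the reporter wells.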

[3] = biological target: Peroxisome proliferator-activated receptor gamma (Homo sapiens) (UniProt P37231); experiment: qHTS assay to identify small molecule agonists of the peroxisome proliferator-activated receptor gamma (PPARg) signaling pathway (AID 743094; active means well fitted activation curve with a large enough effect in the signal ratio in the repeat runs, not every such curve was filed as active; the % refers to the signal ratio)
Chain of Peroxisome proliferator-activated receptor gamma (Homo sapiens) (P37231 whole entry, looked up): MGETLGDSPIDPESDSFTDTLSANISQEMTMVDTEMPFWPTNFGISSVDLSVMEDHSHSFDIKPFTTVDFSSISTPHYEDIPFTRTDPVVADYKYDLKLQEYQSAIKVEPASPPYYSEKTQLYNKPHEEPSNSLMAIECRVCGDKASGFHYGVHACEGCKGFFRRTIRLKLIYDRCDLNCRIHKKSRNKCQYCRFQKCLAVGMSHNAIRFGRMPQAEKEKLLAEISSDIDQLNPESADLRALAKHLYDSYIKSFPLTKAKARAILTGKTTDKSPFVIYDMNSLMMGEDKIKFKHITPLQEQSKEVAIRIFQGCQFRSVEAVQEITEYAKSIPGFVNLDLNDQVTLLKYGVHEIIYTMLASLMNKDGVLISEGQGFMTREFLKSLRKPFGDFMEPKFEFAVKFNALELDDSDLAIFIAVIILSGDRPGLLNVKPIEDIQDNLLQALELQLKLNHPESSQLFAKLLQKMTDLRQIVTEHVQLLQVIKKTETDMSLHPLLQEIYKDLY
In short: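 Reporter activation was scored by fluorescence of cleaved LiveBLAzer B/G substrate (1 h, room temperature) in PPARg-bla HEK293H cells previously treated 17 h at 37C with DMSO-dissolved compounds.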

[4] = biological target: Peroxisome proliferator-activated receptor gamma (Homo sapiens) (UniProt P37231); experiment: qHTS assay to identify small molecule antagonists of the peroxisome proliferator-activated receptor gamma (PPARg) signaling pathway (AID 743191; calls by dose curve; further: series mostly up to about 63 µM; nearly all actives have a fitted effect of over 30% in size)
In short: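 GeneBLAzer PPARg UAS-bla HEK293H cells carrying a UAS-driven beta-lactamase reporter were plated at 3000 cells/well, preincubated 5 h at 37C, then given compound for 17 h at 37C; LiveBLAzer B/G FRET substrate was read after 1 h at room temperature.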

[5] = qHTS assay for small molecule agonists of the antioxidant response element (ARE) signaling pathway (AID 743202; active means well fitted activation curve with a large enough effect in the signal ratio in the repeat runs, not every such curve was filed as active; the % refers to the signal ratio; further: potency means the concentration at half of the fitted maximal effect)
In short: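 Steps: seed ARE-bla HepG2 cells (2,000/well); incubate 5 h at 37 C; add compounds by pin tool; incubate 16 h at 37 C; add FRET substrate; read fluorescence after 2 h at RT.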

[6] = qHTS assay for small molecule agonists of the antioxidant response element (ARE) signaling pathway - cell viability counter screen (AID 743203; calls by dose curve; further: nearly all actives have a fitted effect of over 55% in size)
In short: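 Viability counter screen: stably transfected ARE-bla HepG2 line, 16 hrs compound exposure at 37C/5% CO2, ATP-based CellTiter-Glo luminescence measured in the reporter wells.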

[7] = qHTS assay for small molecule activators of the heat shock response signaling pathway - cell viability counter screen (AID 743209); further: nearly all actives have a fitted effect of over 50% in size
In short: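 Viability of HSE-bla HeLa cells is measured with CellTiter-Glo in the wells already used for the reporter read. Compound exposure lasts 5 h at 37 C, and luminescence is read after 30 min at room temperature.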

[8] = qHTS assay for small molecule activators of the heat shock response signaling pathway (AID 743210; active means well fitted activation curve with a large enough effect in the signal ratio in the repeat runs, with a control signal flat, not every such curve was filed as active; the % refers to the signal ratio; further: potency means the concentration at half of the fitted maximal effect;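 on activation: HeLa cells with beta-lactamase reporter driven by heat shock elements; series mostly up to about 63 µM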)
In short: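 Activation of heat shock element-controlled beta-lactamase expression is measured in HeLa cells by LiveBLAzer FRET fluorescence, with compound exposure lasting 5 h at 37 C and substrate loading 2.5 h at room temperature.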

[9] = qHTS assay to identify small molecule antagonists of the peroxisome proliferator-activated receptor gamma (PPARg) signaling pathway - cell viability counter screen (AID 743194); settings: Potency: co-treated with 50 nM rosiglitazone; further: nearly all actives have a fitted effect of over 55% in size
In short: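 PPARg-UAS-bla HEK293H cells were plated, rested 5 h at 37 C, then treated with compounds plus rosiglitazone (50 nM final) for 17 h at 37 C; viability was then read by CellTiter-Glo luminescence after 30 min at room temperature.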

[10] = qHTS assay to identify small molecule agonists of the peroxisome proliferator-activated receptor delta (PPARd) signaling pathway - cell viability counter screen (AID 743211); further: nearly all actives have a fitted effect of over 55% in size
In short: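 PPARd-bla HEK293H cells (UAS-beta-lactamase reporter) were treated with compounds for 17 h at 37 C. Viability was then read in the same wells by CellTiter-Glo luminescence after 30 min at room temperature.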

Measured: Potency

COc1ccc2c(C(=O)c3ccc(Cl)cc3)c(C)n(CC(=O)O)c2c1
active: [1] 33.5 µM
not listed: [9] | [10]
inactive: all other assays above

CC(O)CCl (centres undefined)
not listed: [5]
inactive: all other assays above

CCOP(=O)(CN(CCO)CCO)OCC
not listed: [5]
inactive: all other assays above

CN(C)C(=O)Oc1cc(OC(=O)N(C)C)cc(C(O)CNC(C)(C)C)c1 (centres undefined)
not listed: [8]
inactive: all other assays above

C[C@@H](N)[C@@H](O)c1ccccc1
not listed: [8]
inactive: all other assays above

NCC1(CC(=O)O)CCCCC1
not listed: [9]
inactive: all other assays above

ClCC1CO1 (centres undefined)
not listed: [7]
inactive: all other assays above

COC(=O)[C@@H](N)CCCN/C(N)=N/[N+](=O)[O-]
not listed: [5]
inactive: all other assays above

ClC(Cl)(Cl)Cl
not listed: [8]
inactive: all other assays above

CC(=NC#N)N(C)Cc1ccc(Cl)nc1
not listed: [9]
inactive: all other assays above

CCCCOC(C)=O
not listed: [8]
inactive: all other assays above

Clc1ccc(C(Cl)(Cl)Cl)cn1
active: [1] 48.6 µM
not listed: [6]
inactive: all other assays above

COc1ccc(CN2CCNCC2)c(OC)c1OC
not listed: [8]
inactive: all other assays above

CN(CCO)CCO
not listed: [5]
inactive: all other assays above

OCC(Cl)CCl (centres undefined)
not listed: [7]
inactive: all other assays above

CC[C@H](N)c1ccccc1
not listed: [9] | [10]
inactive: all other assays above

CC(C)(N)Cc1ccc(Cl)cc1
not listed: [5]
inactive: all other assays above

OP(O)c1ccccc1
not listed: [4]
inactive: all other assays above

CCOP(=S)(OCC)Oc1ccc(Cl)cc1Cl
active: [1] 19.3 µM
not listed: [5] | [9]
inactive: all other assays above

O=C(O)CBr
not listed: [4]
inactive: all other assays above

C/C=C/CC#N
not listed: [4]
inactive: all other assays above

Nc1c(Cl)c(F)nc(OCC(=O)O)c1Cl
not listed: [4]
inactive: all other assays above

O=C(Cl)c1ccccc1
not listed: [5] | [9]
inactive: all other assays above

CCNc1nc(NCC)nc(SC)n1
not listed: [5] | [9]
inactive: all other assays above

C=C1CC[C@@]2(O)[C@H]3Cc4ccc(O)c5c4[C@@]2(CCN3CC2CC2)[C@H]1O5
not listed: [4]
inactive: all other assays above

COc1cccc(C=O)c1
not listed: [9]
inactive: all other assays above

COP(=O)(OC)O/C(C)=C/C(=O)N(C)C
not listed: [9]
inactive: all other assays above

C=CC1(C)OC(=O)N(c2cc(Cl)cc(Cl)c2)C1=O (centres undefined)
not listed: [9]
inactive: all other assays above

CCCCCCC1CCOC1=O (centres undefined)
not listed: [4]
inactive: all other assays above

CCCCCCCC(=O)Cl
not listed: [9]
inactive: all other assays above

CCCCS(=O)(=O)Cl
not listed: [5] | [9]
inactive: all other assays above

CCN(CC)C1CCCCC1
not listed: [9]
inactive: all other assays above

NNCc1ccccc1
active: [1] 55.5 µM | [5] 5.55 µM
not listed: [4]
inactive: all other assays above

CC1NCCOC1c1ccccc1 (centres undefined)
not listed: [9]
inactive: all other assays above

NC(=O)CS(=O)C(c1ccccc1)c1ccccc1 (centres undefined)
not listed: [9]
inactive: all other assays above

O=c1[nH]c2ccccc2o1
not listed: [4]
inactive: all other assays above

[P]#[In]
not listed: [9]
inactive: all other assays above

CCC1(c2ccccc2)CCC(=O)NC1=O (centres undefined)
not listed: [4]
inactive: all other assays above

CC(=O)CN(CC(C)=O)N=O
not listed: [9]
inactive: all other assays above

O=S1(=O)OCCO1
not listed: [9]
inactive: all other assays above

CS(=O)(=O)Cl
not listed: [4]
inactive: all other assays above

CNC(=O)NC(O)C(Cl)(Cl)Cl (centres undefined)
not listed: [4]
inactive: all other assays above

CC#Cc1cc(C)nc(Nc2ccccc2)n1
active: [1] 30.6 µM | [5] 34.3 µM
not listed: [4]
inactive: all other assays above

Cc1ccc2c(c1)C1CN(C)CCC1N2 (centres undefined)
not listed: [9]
inactive: all other assays above

O=C(Cl)C(Cl)Cl
not listed: [4]
inactive: all other assays above

C(COCC1CO1)OCC1CO1 (centres undefined)
not listed: [5] | [8] | [9]
inactive: all other assays above

CCN[C@@H](C)Cc1ccccc1
not listed: [5] | [9]
inactive: all other assays above

c1cncc([C@@H]2CCCCN2)c1
not listed: [9]
inactive: all other assays above

CCNc1nc(Cl)nc(NC(C)(C)C)n1
not listed: [9]
inactive: all other assays above

C[C@H]1CCCC(=O)CCC/C=C/c2cc(O)cc(O)c2C(=O)O1
active: [8] 12.7 µM
37.1 µM (active) and inactive: [2]
inactive: [1] | [3] | [4] | [6] | [10]

CCCC[N+](=O)[O-]
not listed: [9]
inactive: all other assays above

COC(=O)c1ccccc1CS(=O)(=O)NC(=O)Nc1nc(OC)cc(OC)n1
not listed: [9]
inactive: all other assays above

C=C1C[C@@H]2[C@H](CC[C@]3(C)C(=O)CC[C@@H]23)[C@@]2(C)C=CC(=O)C=C12
active: [5] 2.66 µM
not listed: [4]
inactive: all other assays above

O=C(O)c1c(Cl)ccc2cc(Cl)cnc12
not listed: [4] | [5]
inactive: all other assays above

Cc1cc(OC(=O)N(C)C)nn1C(=O)N(C)C
not listed: [4] | [9]
inactive: all other assays above

CC(C)(C1CCC(O)CC1)C1CCC(O)CC1 (centres undefined)
not listed: [4]
inactive: all other assays above

O=C(NC(=O)c1c(F)cccc1F)Nc1cc(Cl)c(F)c(Cl)c1F
not listed: [4] | [5]
inactive: all other assays above
